The text below walks through data of PubChem BioAssay (Tox21).

Assay [1] in a line: qHTS assay to identify small molecule agonists of the androgen receptor (AR) signaling pathway in the presence of an antagonist - cell viability counter screen (AID 1259379). Further: nearly all actives have a fitted effect of over 25% in size. Further: potency means the concentration at half of the fitted maximal effect.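 On activity change, negative = cytotoxicity: MDA-kb2 human breast cancer cells carrying an MMTV luciferase reporter; series mostly up to about 92 µM.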 In a few lines: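 Viability counter screen: CellTiter-Fluor fluorescence, measured in the same wells as the luciferase read-out. MDA-kb2 cells, 3,000/well, with nilutamide at 3.0uM final and compounds at 15 concentrations, 16 hr at 37C, 0% CO2.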

A short description of assay [2]: qHTS assay to identify small molecule agonists of the estrogen receptor beta (ER-beta) signaling pathway - cell viability counter screen (AID 1259380). Further: nearly all actives have a fitted effect of over 30% in size. Further: potency means the concentration at half of the fitted maximal effect. The essentials:
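Luminescence read-out (CellTiter-Glo, 30 min, room temp) taken in the same wells as the beta-lactamase reporter assay; ER-beta-UAS-bla HEK293T cells exposed to DMSO-dissolved compounds for 16 hr at 37C in 2% charcoal-stripped FBS medium.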

The nature of assay [3]: qHTS assay to identify small molecule antagonists of the estrogen receptor beta (ER-beta) signaling pathway - cell viability counter screen (AID 1259382). Further: nearly all actives have a fitted effect of over 55% in size. Further: potency means the concentration at half of the fitted maximal effect.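 On activity change, negative = cytotoxicity: HEK293T cells carrying ER-beta-UAS-bla reporter stimulated with estradiol; series mostly up to about 92 µM.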 In a few lines: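 Luminescent ATP read-out (CellTiter-Glo, 30 min, RT) taken in the same wells as the bla reporter assay. HEK293T ER-beta-UAS-bla cells in 2% charcoal-stripped FBS were exposed to compounds with 1nM E2 for 16 hr at 37C.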

A short description of assay [4]: qHTS assay to identify small molecule agonists or antagonists of the thyroid stimulating hormone receptor (TSHR) signaling pathway - wild type cell line counter screen (AID 1259384; calls by dose curve). The essentials:
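Counter screen in untransfected Hek293: compounds (15-point titration, triplicate) plus phosphodiesterase inhibitor Ro20-1724 added after 18 h plating; 30 min RT. Intracellular cAMP via competitive d2/cryptate immunoassay, 1 h incubation.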
On the technique in general: Quantitative high-throughput screening tests each substance at several concentrations.

In assay [5] the target is Thyrotropin receptor (Homo sapiens) (UniProt P16473). Briefly: qHTS assay to identify small molecule antagonists of the thyroid stimulating hormone receptor (TSHR) signaling pathway (AID 1259385; calls by dose curve; further: nearly all actives have a fitted effect of over 20% in size). In a few lines:
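Antagonist mode: compound-treated TSHR-expressing HEK293 cells were stimulated with 1.5 ng/mL TSH (final) in presence of Ro20-1724 for 30 min at RT. HTRF cAMP detection after 1 h; each compound tested at 15 concentrations, triplicate.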

Assay [6] is described as follows: qHTS assay to identify small molecule agonists of the estrogen receptor alpha (ER-alpha) signaling pathway in the presence of an antagonist - cell viability counter screen (AID 1259386). Further: nearly all actives have a fitted effect of over 30% in size. Further: potency means the concentration at half of the fitted maximal effect. On activity change, negative = cytotoxicity: series mostly up to about 92 µM. In a few lines: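 Read-out: CellTiter-Fluor fluorescence after 1hr reagent incubation, measured in the same wells as the luciferase readout. VM7Luc4E2 cells were exposed to 15 compound concentrations with 10.0nM ICI-182,780 for 22hr at 37C.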

Assay [7] deals with Estrogen receptor (Homo sapiens) (UniProt P03372). Nature of the assay: qHTS assay to identify small molecule agonists of the estrogen receptor alpha (ER-alpha) signaling pathway in the presence of an antagonist (AID 1259383; calls by dose curve; further: top concentration of the series differs between compounds; nearly all actives have a fitted effect of over 15% in size). The essentials:
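Luciferase luminescence (ONE-Glo, 30min at room temperature) measured in VM7Luc4E2 cells after 22hr compound exposure at 15 concentrations, with 10.0nM ICI-182,780 final present; cells express endogenous ER-alpha and carry four EREs upstream of luciferase.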

A number with no mark means an inactive call. Results filed as inconclusive are left out. Activity calls are given as the source filed them. Unless noted, the call rests on the fitted dose curve; in most records, active means well fitted curve in the direction sought with a large enough effect in the repeat runs; inconclusive means weak or mixed curves; inactive means no such curve, though single readings can be large; an effect the other way counts as inactive or inconclusive.
On the % scale 0 is the no-effect control and ±100 the full control effect.

Chain of Estrogen receptor (Homo sapiens) (P03372 whole entry, looked up): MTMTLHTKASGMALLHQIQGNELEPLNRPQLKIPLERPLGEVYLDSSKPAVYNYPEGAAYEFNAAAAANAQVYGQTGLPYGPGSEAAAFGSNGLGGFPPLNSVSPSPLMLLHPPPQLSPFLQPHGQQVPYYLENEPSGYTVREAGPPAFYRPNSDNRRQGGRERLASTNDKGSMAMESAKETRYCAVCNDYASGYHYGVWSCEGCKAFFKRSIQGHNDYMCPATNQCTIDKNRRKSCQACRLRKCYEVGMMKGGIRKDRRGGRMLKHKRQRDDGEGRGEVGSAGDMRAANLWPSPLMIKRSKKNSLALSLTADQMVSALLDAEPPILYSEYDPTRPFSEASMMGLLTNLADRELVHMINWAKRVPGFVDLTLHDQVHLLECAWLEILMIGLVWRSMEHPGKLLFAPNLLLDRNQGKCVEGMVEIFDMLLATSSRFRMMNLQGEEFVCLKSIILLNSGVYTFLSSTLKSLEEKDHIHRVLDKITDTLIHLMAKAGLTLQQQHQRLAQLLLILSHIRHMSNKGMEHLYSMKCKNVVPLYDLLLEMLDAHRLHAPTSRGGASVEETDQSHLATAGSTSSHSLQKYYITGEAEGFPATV
Chain of Thyrotropin receptor (Homo sapiens) (P16473 whole entry, looked up): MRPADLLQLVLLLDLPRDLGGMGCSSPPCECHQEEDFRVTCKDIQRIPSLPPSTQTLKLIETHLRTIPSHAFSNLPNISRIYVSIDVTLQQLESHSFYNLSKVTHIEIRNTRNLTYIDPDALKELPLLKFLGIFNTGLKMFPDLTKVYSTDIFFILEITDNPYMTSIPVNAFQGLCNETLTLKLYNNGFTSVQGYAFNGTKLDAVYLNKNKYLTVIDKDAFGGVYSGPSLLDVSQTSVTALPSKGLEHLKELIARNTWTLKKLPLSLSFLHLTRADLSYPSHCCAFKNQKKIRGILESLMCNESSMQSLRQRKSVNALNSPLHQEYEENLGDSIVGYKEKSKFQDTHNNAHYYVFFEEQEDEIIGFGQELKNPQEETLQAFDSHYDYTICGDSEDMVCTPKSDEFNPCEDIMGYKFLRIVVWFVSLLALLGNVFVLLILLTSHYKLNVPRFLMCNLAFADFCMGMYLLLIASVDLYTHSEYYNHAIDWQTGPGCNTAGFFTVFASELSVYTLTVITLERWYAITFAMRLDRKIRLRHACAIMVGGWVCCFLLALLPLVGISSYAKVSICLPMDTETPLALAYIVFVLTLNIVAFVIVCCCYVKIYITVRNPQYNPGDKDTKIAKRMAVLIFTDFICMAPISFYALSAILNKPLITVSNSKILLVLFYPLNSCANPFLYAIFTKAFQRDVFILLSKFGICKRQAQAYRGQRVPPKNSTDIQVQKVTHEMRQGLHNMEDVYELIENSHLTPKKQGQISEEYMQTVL

With `CCN(CCO)CCCC(C)Nc1ccnc2cc(Cl)ccc12` (configuration not stated), the activity change, negative = cytotoxicity in assay [1] was -1.54% [at 8.39 µM]; in assay [2], 3.81% [at 8.39 µM]; in assay [3], -2.09% [at 8.39 µM]; in assay [6], -3.53% [at 8.39 µM]. Besides, the cAMP activity change in assay [4] was -5.44% [at 8.39 µM, stronger effect = higher value]. Moreover, the activity change, negative = inhibition in assay [5] was -2.73% [at 8.39 µM].
Regarding `CCCCCCCCCCCCCCCC(=O)OC/C=C(C)/C=C/C=C(C)/C=C/C1=C(C)CCCC1(C)C`, the Potency result in assay [1], in assay [2], in assay [3], in assay [4], in assay [5] and in assay [6] was “inactive” in each case.
Regarding `C[Si](C)O[Si](C)(C)O[Si](C)(C)O[Si](C)C`, the Potency result in assay [1], in assay [2], in assay [3], in assay [7], in assay [4] and in assay [6] was “inactive” in each case.
On to `O=S(=O)(O)c1ccc(O)c2ncccc12`, for which the Potency result in assay [1], in assay [2], in assay [3], in assay [7], in assay [4] and in assay [5] was “inactive” in each case. In addition, the Potency result in assay [6] was “inactive”.
`CCOC(=O)CC(=O)c1cc(F)c(Cl)nc1Cl`: the Potency result in assay [1], in assay [2], in assay [3], in assay [7] and in assay [6] was “inactive” each time.
Take `CC[C@H](C)[C@@H](C(=O)O)n1sc2ccccc2c1=O`: the Potency entry in assay [1], in assay [7], in assay [4] and in assay [6] was “inactive” in each case. Also, the Potency in assay [2] was 54.5 µM (active); in assay [3] it was 30.6 µM (active).
For the compound `CN(C)C/C=C(/c1ccc(Br)cc1)c1cccnc1`, the Potency result in assay [1], in assay [2], in assay [3], in assay [4], in assay [5] and in assay [6] was “inactive” each time.
As for `CC(=O)Nc1ccc(/C=N/NC(N)=S)cc1`, the Potency result in assay [1], in assay [2], in assay [3], in assay [4] and in assay [6] was “inactive” each time.
`COc1ccc2[nH]c(S(=O)Cc3ncc(C)c(OC)c3C)nc2n1` (configuration not stated): the Potency result in assay [1], in assay [2], in assay [3], in assay [7] and in assay [6] was “inactive” each time.
As to `Cl/C(=C\n1cncn1)c1ccc(Cl)cc1Cl`, the Potency result in assay [1], in assay [2], in assay [3], in assay [4], in assay [5] and in assay [6] was “inactive” throughout.
As for `CC(C)c1ccccc1C(C)C`, the Potency entry in assay [1], in assay [2], in assay [3], in assay [4], in assay [5] and in assay [6] was “inactive” in each case.
In the case of `C=CC(C)(CCC=C(C)C)OC(=O)c1ccccc1` (configuration not stated), the Potency entry in assay [1], in assay [2], in assay [3], in assay [4], in assay [5] and in assay [6] was “inactive” each time.
Regarding `N#Cc1c(F)cccc1F`, the Potency result in assay [1], in assay [2], in assay [3], in assay [4], in assay [5] and in assay [6] was “inactive” each time.
Consider `CC(C)(C)c1cc(CCC(=O)OCC(COC(=O)CCc2cc(C(C)(C)C)c(O)c(C(C)(C)C)c2)(COC(=O)CCc2cc(C(C)(C)C)c(O)c(C(C)(C)C)c2)COC(=O)CCc2cc(C(C)(C)C)c(O)c(C(C)(C)C)c2)cc(C(C)(C)C)c1O`, for which the Potency entry in assay [1], in assay [2], in assay [3], in assay [7], in assay [4] and in assay [6] was “inactive” each time.
For `CCCC[C@H]1CN(CC2CCOCC2)C(=O)OC12CCN(C1(C)CCN(C(=O)c3c(C)ncnc3C)CC1)CC2`, the Potency result in assay [1], in assay [2], in assay [3], in assay [4], in assay [5] and in assay [6] was “inactive” in each case.
For `O=C(CC(=O)c1ccccc1)c1ccccc1`, the Potency entry in assay [1], in assay [2], in assay [3], in assay [4], in assay [5] and in assay [6] was “inactive” in each case.
Turning to `N#CCc1cccc(C(F)(F)F)c1`, the Potency result in assay [1], in assay [2], in assay [3], in assay [7], in assay [4] and in assay [5] was “inactive” in each case. The Potency result in assay [6] is “inactive”.
`CCOc1ccc2[nH]cc(C(=O)NCc3ccccc3)c(=O)c2n1`: the Potency entry in assay [1], in assay [2], in assay [3], in assay [7], in assay [4] and in assay [5] was “inactive” throughout. Also, the Potency entry in assay [6] was “inactive”.
With `CCCCCCCCCCCCCCC1CO1` (configuration not stated), the Potency entry in assay [1], in assay [2], in assay [3], in assay [7], in assay [4] and in assay [6] was “inactive” throughout.
`COCCO`: the Potency result in assay [1], in assay [2], in assay [3], in assay [7] and in assay [6] was “inactive” in each case.
As for `CC1CCc2cc(F)cc3c(=O)c(C(=O)O)cn1c23` (configuration not stated), the Potency entry in assay [1], in assay [2], in assay [3], in assay [4], in assay [5] and in assay [6] was “inactive” in each case.
With `O=S1(=O)N=C(O)c2ccccc21`, the Potency result in assay [1], in assay [2], in assay [3], in assay [4] and in assay [6] was “inactive” throughout.
`CC1=CCC(C(C)C)C=C1` (configuration not stated): the Potency entry in assay [1], in assay [2], in assay [3], in assay [7] and in assay [6] was “inactive” in each case.
On to `Cc1nc2ccccc2n1Cc1ccc(Cl)cc1`, for which the results for the Potency in assay [1] and in assay [6] were 4.22 µM (active) and 13.3 µM (active), respectively. For the same compound, the Potency result in assay [3] and in assay [7] was “inactive” in each case.
Take `CN(C)CC[C@@H](c1ccc(Br)cc1)c1ccccn1`: the Potency entry in assay [1], in assay [3], in assay [7] and in assay [6] was “inactive” throughout.
For `CNS(=O)(=O)Cc1ccc2[nH]cc(CCN(C)C)c2c1`, the Potency entry in assay [1], in assay [2], in assay [3] and in assay [6] was “inactive” throughout.
For `O=C1c2cccc(O)c2C(=O)c2c(O)cc(CO)cc21`, the Potency result in assay [3], in assay [7] and in assay [4] was “inactive” each time.
In the case of `CCCCOc1ccc(CC(=O)NO)cc1`, the Potency entry in assay [1] and in assay [4] was “inactive” throughout. The Potency in assay [2] is 9.44 µM (active).
As to `CCCCCCCCCCCCC(=O)O`, the Potency result in assay [1], in assay [7], in assay [4] and in assay [6] was “inactive” throughout. In assay [2], the Potency is 54.6 µM (active).
Regarding `Nc1nc(N)c(-c2ccccc2)s1`, the Potency entry in assay [1], in assay [2], in assay [3] and in assay [6] was “inactive” in each case.
